Source: PMC4336329 (PLoS ONE, 2015)
The whole screen tested about 310,000 compounds, of which about 14,000 (4.5%) showed an effect of 50% or more. The effect is printed as a negative number. Only a selection was taken, and strong results are over-represented in it overall.

The molecules below were run against human ether-à-go-go-related gene (hERG) potassium channel (human, UniProt Q12809) (assay: primary screen, population patch clamp on CHO cells stably expressing hERG; higher = less effect of the substance).
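Further: peak tail current of the secondary pulse compared with the same well before compound.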

Sequence of human ether-à-go-go-related gene (hERG) potassium channel (Q12809 whole entry, looked up): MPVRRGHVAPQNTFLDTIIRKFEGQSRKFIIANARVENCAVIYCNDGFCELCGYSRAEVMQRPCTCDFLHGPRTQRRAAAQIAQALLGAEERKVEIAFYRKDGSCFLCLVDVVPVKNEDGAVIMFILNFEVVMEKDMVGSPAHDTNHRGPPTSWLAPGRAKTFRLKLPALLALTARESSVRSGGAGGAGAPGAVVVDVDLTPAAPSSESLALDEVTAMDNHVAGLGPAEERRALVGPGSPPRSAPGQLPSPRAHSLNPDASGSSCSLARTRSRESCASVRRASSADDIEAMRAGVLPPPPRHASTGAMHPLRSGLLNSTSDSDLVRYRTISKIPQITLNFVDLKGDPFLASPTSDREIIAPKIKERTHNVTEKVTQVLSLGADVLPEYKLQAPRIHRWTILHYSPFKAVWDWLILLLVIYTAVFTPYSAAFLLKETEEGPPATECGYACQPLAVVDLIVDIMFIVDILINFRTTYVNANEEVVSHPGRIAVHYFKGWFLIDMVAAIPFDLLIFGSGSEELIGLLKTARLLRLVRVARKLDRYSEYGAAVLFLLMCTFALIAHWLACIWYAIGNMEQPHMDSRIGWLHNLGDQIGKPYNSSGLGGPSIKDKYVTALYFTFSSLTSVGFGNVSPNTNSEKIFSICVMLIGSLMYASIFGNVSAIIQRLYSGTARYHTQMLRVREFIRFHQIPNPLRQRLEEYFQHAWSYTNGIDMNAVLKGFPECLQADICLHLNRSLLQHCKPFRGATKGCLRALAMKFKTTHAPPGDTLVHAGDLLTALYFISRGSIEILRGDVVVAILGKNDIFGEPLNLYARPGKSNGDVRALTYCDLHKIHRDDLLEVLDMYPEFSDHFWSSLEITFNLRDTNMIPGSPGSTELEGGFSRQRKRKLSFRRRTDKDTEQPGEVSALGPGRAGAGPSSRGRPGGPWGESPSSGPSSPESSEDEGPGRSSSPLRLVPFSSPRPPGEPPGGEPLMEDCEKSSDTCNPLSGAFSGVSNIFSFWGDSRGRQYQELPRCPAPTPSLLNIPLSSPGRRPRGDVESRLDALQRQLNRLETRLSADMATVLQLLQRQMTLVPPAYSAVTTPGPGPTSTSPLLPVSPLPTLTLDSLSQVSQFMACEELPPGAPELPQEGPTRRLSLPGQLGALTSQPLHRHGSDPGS

First: CCNC(=O)NC(=O)COC(=O)c1ccccc1SCC(=O)NC(=O)NCC
Second: CCN(CC)S(=O)(=O)c1ccc(C)c(NC(=O)CNCc2ccccc2OC)c1.O=C(O)C(=O)O
The “hERG current change (%, negative = inhibition) at 10uM” value of the first is higher: 3.64% for the first, -37.7% for the second.

Compared with `Cc1ccc(-c2nc3ccccc3c(C(=O)NCc3cccs3)c2C)cc1`, `COc1ccccc1CNC(=O)c1ccc(N(C)S(=O)(=O)c2ccc(C)cc2)cc1` is higher in “hERG current change (%, negative = inhibition) at 10uM” value: -5.33% for the first, 17.5% for the second.

Going from `COC(=O)C1=C(c2ccc(F)cc2F)C[C@@H]2CC[C@H]1N2C(=O)NCc1ccc(F)cc1` to `O=C(CN1CCC(C(=O)c2ccc(F)cc2)CC1)Nc1ccccc1Cl`, the “hERG current change (%, negative = inhibition) at 10uM” value rises from -46.4% to -20.5%.

Compared with `CC(=O)Nc1ccc(S(=O)(=O)Nc2c(NC3CCCCC3)c3ccccc3oc2=O)cc1`, `CCOC(=O)c1ccc(S(=O)(=O)N2CCC(C(=O)NCc3ccccc3OC)CC2)cc1` is lower in “hERG current change (%, negative = inhibition) at 10uM” value: 7.19% for the first, -22.5% for the second.

First: CC(=O)N1CCN(CC(=O)Nc2ccc(C)c(F)c2)CC1.Cl
Second: Cc1ccc(NC(=O)CN2CCN(Cc3ccccc3)CC2)cc1F
The “hERG current change (%, negative = inhibition) at 10uM” value of the first is higher: 0.314% for the first, -71.2% for the second.

First: CCN(CC)c1ccc(S(=O)(=O)N2CCOCC2)cc1NC(=O)CN1CCN(Cc2ccccc2)CC1.Cl
Second: CCN(CC)S(=O)(=O)c1ccc(C)c(NC(=O)CN2CCN(Cc3ccccc3)CC2)c1.Cl
The “hERG current change (%, negative = inhibition) at 10uM” value of the first is higher: -45.7% for the first, -69.1% for the second.

First: CCN(CC)S(=O)(=O)c1ccc(C)c(NC(=O)CNCCN(C(C)C)C(C)C)c1.O=C(O)C(=O)O
Second: CCN(CC)S(=O)(=O)c1ccc(C)c(NC(=O)CN2CCN(C)CC2)c1.O=C(O)C(=O)O
The “hERG current change (%, negative = inhibition) at 10uM” value of the first is lower: -75.5% for the first, -12.4% for the second.

Compared with `Cc1ccc(S(=O)(=O)N(C)C)cc1NC(=O)CN1CCN(Cc2ccccc2)CC1.Cl`, `Cc1ccc(NC(=O)CN2CCN(Cc3ccccc3)CC2)c(Br)c1.Cl` is lower in “hERG current change (%, negative = inhibition) at 10uM” value: -24.8% for the first, -72.5% for the second.

First: O=C(CN1CCN(CC(=O)c2ccc(F)cc2)CC1)Nc1ccccc1Cl
Second: Cc1ccc(NC(=O)CN2CCN(Cc3ccccc3)CC2)cc1Cl
The “hERG current change (%, negative = inhibition) at 10uM” value of the first is lower: -68.9% for the first, -46% for the second.

First: O=C(CN1CCNCC1)Nc1ccccc1Cl
Second: Cc1ccc(NC(=O)CN2CCOCC2)c(Br)c1
The “hERG current change (%, negative = inhibition) at 10uM” value of the first is higher: -2.06% for the first, -9.76% for the second.

First: Cc1cc(-c2csc(N)n2)c(C)n1CCc1ccccc1.Cl
Second: Cc1ccc(NC(=O)CNCc2ccccc2)c(Br)c1
The “hERG current change (%, negative = inhibition) at 10uM” value of the first is lower: -12.4% for the first, 0.831% for the second.

First: Cc1ccc(Oc2ncc(CN3CCOCC3)s2)cc1
Second: CCOc1ccccc1CNC(=O)c1ccc2nc(N3CCOCC3)sc2c1
The “hERG current change (%, negative = inhibition) at 10uM” value of the first is higher: 3.3% for the first, -47.5% for the second.

Compared with `C=CCn1c(SCC(=O)Nc2cc(C)on2)nc2sc(C)c(C)c2c1=O`, `Cc1cc(C)c(OCC(=O)Nc2nnc(-c3ccco3)o2)c(C)c1` is higher in “hERG current change (%, negative = inhibition) at 10uM” value: -0.759% for the first, 1.74% for the second.

Compared with `O=C(Nc1nnc(-c2ccc(Br)cc2)o1)C1=COCCO1`, `O=C(COc1ccccc1)Nc1nnc(-c2ccccc2Cl)o1` is higher in “hERG current change (%, negative = inhibition) at 10uM” value: 3.07% for the first, 8.56% for the second.

Going from `Cl.OC(c1ccccc1)(C1CCCCC1)C(CN1CCOCC1)c1ccccc1` (stereo not drawn) to `O=C1N=C(N2CCOCC2)S/C1=C\c1ccccc1OS(=O)(=O)c1ccccc1`, the “hERG current change (%, negative = inhibition) at 10uM” value rises from -12.5% to 0.61%.

Compared with `Cn1nnnc1SC1CC(=O)N(c2ccccc2)C1=O` (stereo not drawn), `O=S(=O)(c1ccc(-n2cnnn2)cc1)N1CCN(c2ccccc2F)CC1` is lower in “hERG current change (%, negative = inhibition) at 10uM” value: 2.48% for the first, -3.2% for the second.

Going from `O=C(NCCO)c1ccc2[nH]c3ccccc3c2c1` to `O=C(NCCOc1ccccc1)c1cncc(Br)c1`, the “hERG current change (%, negative = inhibition) at 10uM” value falls from 9.18% to -26.8%.

Going from `CCOC(=O)N1CCN(S(=O)(=O)c2ccc(-n3cnnn3)cc2)CC1` to `CCCN1CCN(S(=O)(=O)c2ccc(-n3cnnn3)cc2)CC1`, the “hERG current change (%, negative = inhibition) at 10uM” value rises from -61.4% to -28%.

First: COc1ccccc1CNC(=O)C1CCN(S(=O)(=O)c2ccc(-n3cnnn3)cc2)CC1
Second: O=C(NCc1ccccc1Cl)C1CCN(S(=O)(=O)c2ccc(-n3cnnn3)cc2)CC1
The “hERG current change (%, negative = inhibition) at 10uM” value of the first is lower: -66.9% for the first, -27.3% for the second.

Compared with `COc1ccccc1N1CCN(S(=O)(=O)c2ccc(-n3cnnn3)c(C)c2)CC1`, `COc1ccccc1N1CCN(S(=O)(=O)c2ccc(-n3cnnn3)cc2)CC1` is lower in “hERG current change (%, negative = inhibition) at 10uM” value: -13.7% for the first, -72% for the second.

First: COc1cccc(CNC(=O)C(=O)N2CCC3(CC2)OCCN3S(=O)(=O)c2ccc(C)cc2)c1
Second: COc1ccc(CNC(=O)C(=O)N2CCC3(CC2)OCCN3S(=O)(=O)c2ccc(C)cc2)cc1
The “hERG current change (%, negative = inhibition) at 10uM” value of the first is lower: -57% for the first, -29.9% for the second.

Compared with `CCOC(=O)N1CCN(S(=O)(=O)c2ccc(C)cc2)CC1`, `CS(=O)(=O)N1CCN(C(=O)Cc2ccc(Br)cc2)CC1` is lower in “hERG current change (%, negative = inhibition) at 10uM” value: 17.9% for the first, -1.44% for the second.

First: CCNC(=O)C(=O)N1CCC2(CC1)OCCN2S(=O)(=O)c1ccc(C)cc1
Second: COc1cccc(CNC(=O)C2CCN(S(=O)(=O)c3ccc(C)cc3)CC2)c1
The “hERG current change (%, negative = inhibition) at 10uM” value of the first is higher: 2.81% for the first, -50.4% for the second.

First: COc1ccc2[nH]cc(CCNS(=O)(=O)c3ccc(F)cc3)c2c1
Second: COc1ccc(S(=O)(=O)N2CCC(C(=O)NCc3cccc(OC)c3)CC2)cc1
The “hERG current change (%, negative = inhibition) at 10uM” value of the first is higher: 4.05% for the first, -17.4% for the second.

First: COc1ccccc1NC(=O)c1sc(Cl)nc1C
Second: CC(C)c1ccccc1OCCNC(=O)c1cncc(Br)c1
The “hERG current change (%, negative = inhibition) at 10uM” value of the first is higher: 2.93% for the first, -60.6% for the second.

Going from `O=[N+]([O-])c1ccc(S(=O)(=O)Nc2ccc(-c3ccc(N4CCOCC4)nn3)cc2)cc1` to `O=C1N=C(N2CCOCC2)S/C1=C\c1ccc(OS(=O)(=O)c2ccccc2)cc1`, the “hERG current change (%, negative = inhibition) at 10uM” value falls from -7.79% to -49.8%.

Going from `O=C(Cc1ccccc1)NNC(=S)NC(=O)c1cccnc1` to `CC(C)c1ccccc1OCCNC(=O)c1cccnc1`, the “hERG current change (%, negative = inhibition) at 10uM” value falls from 14.7% to -1.33%.

Going from `CC(C)C(NC(=O)C1CCCCC1)C(=O)Nc1ccc2c(c1)OCCO2` (stereo not drawn) to `O=C(NCc1ccccc1)C1CCC(=O)N(CC2CCCCC2)C1` (stereo not drawn), the “hERG current change (%, negative = inhibition) at 10uM” value rises from -1.07% to 9.03%.

Going from `CC(C)(C)OC(=O)N1CC(O)CC1C(=O)OCC(=O)c1ccc(-c2ccccc2)cc1` (stereo not drawn) to `CN(C)c1ccc(N2C(=NC(=O)COc3ccccc3)SC3CS(=O)(=O)CC32)cc1` (stereo not drawn), the “hERG current change (%, negative = inhibition) at 10uM” value falls from 32% to 23.7%.

Going from `COC(=O)C1Cc2c([nH]c3ccccc23)CN1` (stereo not drawn) to `COc1cccc(CNC(=O)C2CCN(S(=O)(=O)c3ccccc3)CC2)c1`, the “hERG current change (%, negative = inhibition) at 10uM” value falls from 1.45% to -36%.

Going from `COc1ccc(-c2cnn3c4c(c(C)nc23)CCN4C2CCCC2)cc1OC` to `CCOc1ccc(NC(=O)COc2ccc(C(=O)N3CCC(C(N)=O)CC3)cc2OC)cc1`, the “hERG current change (%, negative = inhibition) at 10uM” value rises from 2.7% to 9.91%.

First: COc1cccc(CNC(=O)C2CCN(S(=O)(=O)c3ccc(-n4cnnn4)cc3)CC2)c1
Second: COc1ccc(CNC(=O)C2CCCN(S(=O)(=O)c3ccc(-n4cnnn4)cc3)C2)cc1 (stereo not drawn)
The “hERG current change (%, negative = inhibition) at 10uM” value of the first is lower: -57.3% for the first, -8.97% for the second.

Compared with `COc1ccc(S(=O)(=O)N2CCC(C(=O)NCCC(=O)NCc3cccc(OC)c3)CC2)cc1`, `CCOC(=O)C1CCN(C(=O)c2ccc(OCC(=O)Nc3ccc(OCC)cc3)c(OC)c2)CC1` is lower in “hERG current change (%, negative = inhibition) at 10uM” value: -4.05% for the first, -19.5% for the second.

Going from `Cc1ccc(C(=O)Nc2ccc(N3CCN(S(C)(=O)=O)CC3)cc2)cc1` to `CC(=O)N1CCN(C2=NC(=O)/C(=C/c3ccc(OS(=O)(=O)c4ccccc4)cc3)S2)CC1`, the “hERG current change (%, negative = inhibition) at 10uM” value falls from 4.23% to -69.6%.

Going from `c1ccc(-c2nnc3ccc(N4CCC5(CC4)OCCO5)nn23)cc1` to `Br.c1ccc(CN2CCC(N=C3NN=C(c4ccc5c(c4)OCCO5)CS3)CC2)cc1`, the “hERG current change (%, negative = inhibition) at 10uM” value rises from -46.8% to -43.1%.

Compared with `Brc1ccc2ncnc(NCc3ccco3)c2c1`, `O=C(Nc1cc(Cl)ccc1O)C1CC(c2ccccc2O)=NO1` (stereo not drawn) is higher in “hERG current change (%, negative = inhibition) at 10uM” value: -39.5% for the first, -5.36% for the second.

First: N#CCc1c(C#N)c(N)nc(N2CCOCC2)c1C#N
Second: N#CCc1c(C#N)c(N)nc(N2CCN(C=O)CC2)c1C#N
The “hERG current change (%, negative = inhibition) at 10uM” value of the first is higher: 1.34% for the first, -10.8% for the second.

Going from `N#CCc1c(C#N)c(N)nc(N2CCN(c3ccc(F)cc3)CC2)c1C#N` to `CN1CCN(C2=NC(=O)/C(=C/c3ccccc3OS(=O)(=O)c3ccccc3)S2)CC1`, the “hERG current change (%, negative = inhibition) at 10uM” value falls from -63.9% to -76.1%.

First: O=C1OC(=O)c2c(Br)c(Br)c(Br)c(Br)c21
Second: Cc1cccc(C)c1NC(=O)CNC(=O)CN1C(=O)NC2(CCc3ccccc32)C1=O (stereo not drawn)
The “hERG current change (%, negative = inhibition) at 10uM” value of the first is higher: 20.7% for the first, 1.69% for the second.

Going from `CC(=O)Oc1ccccc1/C=C/c1ccc2ccccc2[n+]1C.[I-]` to `NC1=NC(=O)/C(=C/c2ccccc2OS(=O)(=O)c2ccccc2)S1`, the “hERG current change (%, negative = inhibition) at 10uM” value falls from 11.3% to 5.2%.

First: CC[n+]1c(/C=C2/C=C(C)CC(C)(C)C2)sc2ccc(OC)cc21.Cc1ccc(S(=O)(=O)[O-])cc1
Second: CC[n+]1c(/C=C2\C=C(C)CC(C)(C)C2)sc2ccccc21.[I-]
The “hERG current change (%, negative = inhibition) at 10uM” value of the first is lower: -68.7% for the first, -39.7% for the second.

First: CCC1=C/C(=C/c2sc3ccccc3[n+]2CC)CC(C)(C)C1.[I-]
Second: O=C(O)CSc1ncnc2c1sc1nc(-c3ccccc3)c3c(c12)CCC3
The “hERG current change (%, negative = inhibition) at 10uM” value of the first is higher: 11.5% for the first, 10.3% for the second.

First: CCOC(=O)c1cc(NC(=O)CN2CCCC2)cc(C(=O)OCC)c1
Second: CCOC(=O)C1CCN(C(=O)c2ccc(OCC(=O)Nc3cccc(C(F)(F)F)c3)c(OC)c2)CC1
The “hERG current change (%, negative = inhibition) at 10uM” value of the first is higher: -16.2% for the first, -61.9% for the second.

Going from `CC(=O)N1CCN(C2=NC(=O)/C(=C\c3cccs3)S2)CC1` to `CCOC(=O)C1CCN(C(=O)c2ccc(OCC(=O)Nc3cccc(C(F)(F)F)c3)cc2)CC1`, the “hERG current change (%, negative = inhibition) at 10uM” value falls from -37.1% to -55.5%.

Compared with `NC(=O)C1CCN(C(=O)c2ccc(OCC(=O)Nc3cccc(C(F)(F)F)c3)cc2)CC1`, `O=C(COc1ccc(C(=O)O)cc1)Nc1cccc(C(F)(F)F)c1` is higher in “hERG current change (%, negative = inhibition) at 10uM” value: 1.96% for the first, 22.5% for the second.
